Measurements reported in the supplement of paper PMC10933113.
Structures can show the parent of a compound that is named as a salt. ± gives the uncertainty stated by the source.

The compounds below were run on THP-1 (assay: CD86 surface expression induction over DMSO control (% over DMSO); higher = stronger dendritic cell activation). Details: exposure time: 24 h.
Procedure: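 hCLAT-like CD54 and CD86 surface expression on THP1 cells after 24 h exposure at a single concentration (highest non-cytotoxic concentration, or 100-200 µM if not cytotoxic). Flow cytometry (iQue) was run on 5,000 live cells.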

SMILES	CD86 surface expression induction
Cc1ccc2c(c1N)C(=O)c1ccccc1C2=O [1-Amino-2-methylanthraquinone] (100 µM)	102 ± 24
CC(C)=CC1C(C(=O)OCc2coc(Cc3ccccc3)c2)C1(C)C (stereo not given) [Resmethrin] (200 µM)	16.4 ± 4.8
CCNc1nc(NC(C)(C)C)nc(SC)n1 [Terbutryn] (100 µM)	0.6 ± 2.4
ClC1=C(Cl)C2(Cl)C3C(Cl)C(Cl)CC3C1(Cl)C2(Cl)Cl (stereo not given) [Chlordane] (200 µM)	33.3 ± 45
N#C/C=C/C#N [Fumaronitrile] (10 µM)	-2.66 ± 6.7
c1cc(OCC2CO2)ccc1Cc1ccc(OCC2CO2)cc1 (stereo not given) [Bis[4-(glycidyloxy)phenyl]methane] (100 µM)	7.56 ± 6.6
CCOP(=S)(OCC)Oc1cnc2ccccc2n1 [Quinalphos] (200 µM)	-2.83 ± 2.4
COc1ccc2[nH]cc(CCN(C(C)C)C(C)C)c2c1 [5-Methoxy-N,N-diisopropyltryptamine hydrochloride] (224.7 µM)	-4.94 ± 3.2
CCOCN(C(=O)CCl)c1c(C)cccc1CC [Acetochlor] (10 µM)	90 ± 25
O=C(O)c1ccccc1C(=O)Nc1cccc2ccccc12 [Naptalam*] (200 µM)	78.5 ± 110
NNC(N)=S [Thiosemicarbazide] (10 µM)	-15.6 ± 6.4
Nc1cc(Cl)ccc1O [2-Amino-4-chlorophenol] (200 µM)	41.9 ± 31
OC[P+](CO)(CO)CO [Tetrakis(hydroxymethyl)phosphonium SO4] (100 µM)	6.79 ± 11
COc1ccc(C(c2ccc(OC)cc2)C(Cl)(Cl)Cl)cc1 [Methoxychlor] (200 µM)	70.8 ± 55
CCCCNC(=O)OCC#CI [Carbamic acid, butyl-, 3-iodo-2-propynyl ester] (10 µM)	-9.06 ± 2.4
C=C1C[C@@H]2[C@H](CC[C@]3(C)C(=O)CC[C@@H]23)[C@@]2(C)C=CC(=O)C=C12 [Exemestane] (100 µM)	12.3 ± 25
CC(C)(C)C(=O)CCl [1-Chloro-3,3-dimethyl-butan-2-one] (200 µM)	-2.11 ± 2.4
COP(=S)(OC)Oc1ccc(SC)c(C)c1 [Fenthion] (100 µM)	-4.96 ± 3.4
[Cl][Cd][Cl] [Cadmium II chloride] (200 µM)	51.1 ± 5.8
c1ccc2c(c1)OCC(C1=NCCN1)O2 (stereo not given) [Idazoxan] (10 µM)	-10.6 ± 13

SMILES	CD86 surface expression induction
Nc1ccc2ccccc2c1 [2-Naphthylamine] (100 µM)	68.7 ± 65
COP(=S)(OC)Oc1nc(Cl)c(Cl)cc1Cl [Chlorpyrifos-methyl] (200 µM)	17.7 ± 42
c1ccc(Nc2ccc(Nc3ccccc3)cc2)cc1 [N,N'-Diphenyl-p-phenylenediamine] (200 µM)	-11.2 ± 8.1
O=C1OC(CCN2CCCCC2)OC1(c1ccccc1)c1ccccc1 (stereo not given) [Pipoxolan hydrochloride] (100 µM)	98.2 ± 160
O=C1C(Cl)=C(Cl)C(=O)C(Cl)=C1Cl [Chloranil] (100 µM)	16.6 ± 9.4
CC(COc1ccc(Oc2ccccc2)cc1)Oc1ccccn1 (stereo not given) [Pyriproxyfen] (200 µM)	-0.44 ± 4.1
CS/C(C)=N\OC(=O)N(C)SN(C)C(=O)O/N=C(\C)SC [Thiodicarb] (10 µM)	-14.6 ± 7.8
O=C(N/N=C/c1ccc([N+](=O)[O-])o1)c1cc([N+](=O)[O-])cc([N+](=O)[O-])c1O [Nifursol] (200 µM)	8.52 ± 13
NCCc1ccc(O)cc1 [Tyramine] (100 µM)	-4.16 ± 4.5
O=C(O)c1ccc(=O)[nH]c1 [6-Hydroxynicotinic acid] (100 µM)	-4.7 ± 6.2
COP(=O)(OC)OC(Br)C(Cl)(Cl)Br (stereo not given) [Naled] (100 µM)	30.5 ± 5.4
C[C@]12CC[C@H](O)C[C@H]1CC[C@@H]1[C@@H]2C[C@@H](O)[C@]2(C)[C@@H](C3=CC(=O)OC3)CC[C@]12O [Digoxigenin] (10 µM)	46.8 ± 22
CN1C[C@H](C(=O)N[C@]2(C)O[C@@]3(O)[C@@H]4CCCN4C(=O)[C@H](Cc4ccccc4)N3C2=O)C=C2c3cccc4[nH]cc(c34)C[C@H]21 [Ergotamine D-tartrate*] (79 µM)	63 ± 77
O=[N+]([O-])c1cc(C(F)(F)F)c(Cl)c([N+](=O)[O-])c1Cl [2,4-Dichloro-1,3-dinitro-5-(trifluoromethyl)benzene] (10 µM)	34.2 ± 15
O=C(CCl)CCl [1,3-Dichloropropanone] (200 µM)	16.5 ± 17
CC(C)OC(=S)S [Proxan-sodium] (10 µM)	-16.7 ± 6.5
CCOC(=O)CC(SP(=S)(OC)OC)C(=O)OCC (stereo not given) [Malathion] (100 µM)	-0.63 ± 4.7
CCC(C)(CC)c1cc(NC(=O)c2c(OC)cccc2OC)on1 [Isoxaben] (200 µM)	0.63 ± 1.4
O=C(CCl)c1ccccc1 [2-Chloroacetophenone] (100 µM)	8.54 ± 19
COc1ccc(O)c(C(C)(C)C)c1 [2-tert-Butyl-4-methoxyphenol] (200 µM)	-4.34 ± 6.1
